The source of these data is PubChem BioAssay AID588463 (National Center for Advancing Translational Sciences (NCATS), 2011).

Out of some 1,200 compounds screened, about 15 (1%) were called active. Where a call stands in place of a potency, no number is given. Roughly 7% stayed inconclusive and do not appear here. The call rests on the fitted dose curve; in most records, active means well fitted activation curve with a large enough effect; inconclusive means small, poorly fitted or top-dose-only effect; inactive means flat fitted curve, though single readings scatter. The sample as a whole holds a higher share of actives than the screen did.
Potency means the concentration at half of the fitted maximal effect.

Chain of Beta-2 adrenergic receptor (Homo sapiens) (P07550 whole entry, looked up): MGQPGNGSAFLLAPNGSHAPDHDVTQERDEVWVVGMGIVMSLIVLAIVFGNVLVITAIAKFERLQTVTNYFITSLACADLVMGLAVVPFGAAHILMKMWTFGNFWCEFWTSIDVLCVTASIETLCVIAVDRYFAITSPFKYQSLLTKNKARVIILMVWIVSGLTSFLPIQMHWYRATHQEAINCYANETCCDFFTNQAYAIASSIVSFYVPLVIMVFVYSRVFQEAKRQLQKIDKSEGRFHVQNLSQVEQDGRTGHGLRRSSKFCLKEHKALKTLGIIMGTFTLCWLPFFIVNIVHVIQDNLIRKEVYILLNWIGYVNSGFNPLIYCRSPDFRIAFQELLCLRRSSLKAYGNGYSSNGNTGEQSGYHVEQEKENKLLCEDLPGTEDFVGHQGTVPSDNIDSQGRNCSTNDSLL

The target of this assay is Beta-2 adrenergic receptor (Homo sapiens) (UniProt P07550). Nature of the assay: qHTS assay of beta-arrestin-biased ligands of beta2-adrenergic receptor: Hit Validation. The conditions noted are these: cell-based beta-arrestin recruitment to beta2AR; Potency: activation; series mostly up to 46.1 µM. The source says:
The concept of biased agonism is an emerging concept of molecular pharmacology which proposes that seven transmembrane receptors (7TMRs) or G protein-coupled receptors (GPCRs), exist in multiple signaling conformations and complexes and that ligands (either agonists or antagonists) can induce signaling biased responses for distinct signal transduction cascades.
Furthermore, accumulating evidence over the last decade has drawn attention to a novel function of beta-arrestins as signal transducers that scaffold various signaling molecules upon activation of 7TMRs. […] This beta-arrestin-biased signaling presumably leads to distinct physiological outcomes from those by G protein activation.
Additionally, the active receptor conformations which […] on this beta-arrestin signaling are likely different from those activating G protein signaling
The goal of this screening project will be to discover and optimize novel beta-arrestin-biased ligands for beta2-AR signaling. A luminescent cell-based assay for beta2-AR-mediated agonism, known as the Tango assay, has been validated in which ligand binding of a recombinant beta2-AR and subsequent recruitment of a recombinant beta-arrestin lead to the release of the transcriptional activator tTA, which upregulates transcription of a tTA-responsive luciferase gene.
NIH Molecular Libraries Probe Production Network [MLPCN]
NIH Chemical Genomics Center [NCGC]
PI: Bryan Roth (UNC) and Bob Lefkowitz (Duke)
NCGC Assay Protocol Summary:
Tango cells were dispensed into white, solid, tissue-culture-treated 1536-well plates at 1500 cells/well in DMEM, containing 1% fetal bovine serum (FBS). Then, 23 nL of compounds or DMSO were delivered to each well using a pin tool. Plates were incubated at 37 degrees C, 5% CO2 for 18 hr. Then 2.5 uL luminescent substrate mix (in-house prepared: 150 mM Tris-Cl, pH 7.6, 3 mM MgCl2, 1% Triton X-100, 5 mM DTT, 0.5 mM CoA, 0.15 mM ATP, 0.44 mM D-luciferin, final concentrations) was added to each well. Plates were then incubated for 15 minutes at room temperature, and subsequently measured on a ViewLux plate reader for luminescent signal using a clear filter with a 10 second exposure and 2x binning. The %Activity was determined from the corrected luminescence values.
Concentration-response curves were fitted to the signals arising from the resulting luminescence. The concentration-effect curves were then classified based on curve quality (r2), response magnitude and degree of measured activity, and compounds were subsequently categorized based on their curve class.
Keywords: biased agonism, beta2-AR, beta-arrestin, GPCR, 7TMR, Tango, luminescence, MLSMR, MLPCN, NIH Roadmap, qHTS, NCGC
For `CCOC(=O)C(Sc1cc(-c2ccccc2)nc2ncnn12)C(C)=O` (configuration not stated), the Potency result is “inactive”.

As for `COc1ccc(C(=O)C2CCCN(Cc3cnc(N4CCCC4)s3)C2)cc1OC` (configuration not stated), the Potency result was “inactive”.

Consider `Cc1ccc(S(=O)(=O)Nc2cccnc2)cc1`, for which the Potency result is “inactive”.

With `CCCC(=O)NC(c1ccc(OC)cc1)c1ccc2cccnc2c1O` (configuration not stated), the Potency is 4.11 µM (active).

On to `CCN1CCN(C(=S)NC(=O)c2cccc(Br)c2)CC1`, for which the Potency entry was “inactive”.

As for `COc1ccc(-c2c(-c3ccccc3)c(C(=O)C(=O)NCCCN(C)C)n3ccc4cc(OC)c(OC)cc4c23)cc1OC`, the Potency result is “inactive”.

On to `CCOC(=O)C1CCN(C(=O)Nc2c(-c3ccccc3)noc2C)CC1`, for which the Potency entry was “inactive”.

`CCCC(=O)NC(c1ccccc1OC)c1ccc2cccnc2c1O` (configuration not stated): the Potency result is “inactive”.

With `O=C(N/N=C/C(Br)=C\c1ccccc1)c1n[nH]c2c1CCC2`, the Potency result is “inactive”.

For `C/C(=N\NC(=S)NC(C)C)c1ccccc1`, the Potency entry is “inactive”.

For `O=C(OCC1CC(c2ccccc2)=NO1)c1ccco1` (configuration not stated), the Potency result was “inactive”.

Regarding `COc1ccc2nc(NC(=S)N(C)C)sc2c1`, the Potency entry is “inactive”.

Turning to `O=C(O)c1ccc(C2Nc3ccccc3C(=O)N2Cc2ccccc2)cc1` (configuration not stated), the Potency entry was “inactive”.

Turning to `CCCCOc1ccc(NC(=O)CSc2cccc3cccnc23)cc1`, the Potency entry was “inactive”.

On to `CC(C)c1nnc(NC(=O)c2cnccn2)s1`, for which the Potency entry was “inactive”.

As for `Clc1cccc(Cl)c1C1Nc2cccc3cccc(c23)N1`, the Potency result was “inactive”.

`COc1ccc(N/C=C/C(=O)C(F)(F)F)cc1`: the Potency result is “inactive”.

With `O=C(CNCc1ccccc1Cl)Nc1ccc2c(c1)OCCO2`, the Potency result is “inactive”.

Take `Fc1ccccc1NC(=S)Nn1cnnc1`: the Potency entry is “inactive”.

For the compound `Cc1cccc(N=C2NC(=O)/C(=C/c3cccs3)S2)c1`, the Potency entry is “inactive”.

Turning to `COc1ccccc1NS(=O)(=O)c1cc(NC(=O)CNC(=O)c2ccc(C)s2)ccc1Cl`, the Potency result was “inactive”.

For `CCN(CC)C(=O)[C@H]1C[C@H](CC(=O)NCc2cccc(C(F)(F)F)c2)C(=O)N2CCc3c([nH]c4cc(-c5ccco5)ccc34)[C@]12C`, the Potency result was “inactive”.

Consider `CCNC(=S)NNc1nncc2ccccc12`, for which the Potency result was “inactive”.

As to `Cc1cccc(NC(=S)NC(=O)c2cccs2)n1`, the Potency entry is “inactive”.

With `COC(=O)CSc1ccc2nnc(-c3ccc(OC)c(OC)c3)n2n1`, the Potency result is “inactive”.

Consider `CC1S/C(=N/N=C2CCCCC2)NC1=O` (configuration not stated), for which the Potency result is “inactive”.

For the compound `CCc1ccc(CNc2ccc(O)cc2)cc1`, the Potency result is “inactive”.

For `CCOc1ccc(/C=N/NC(=O)Cc2csc(Nc3cccc(C(F)(F)F)c3)n2)c(OCC)c1`, the Potency result is “inactive”.

For `CCCNC(=O)c1ccc(N2CCC3(CC2)CC(c2cccc(Br)c2)=NO3)c(NC(=O)c2ccc(Br)cc2)c1`, the Potency result was “inactive”.

Consider `CCCCn1c(Cc2ccccc2)n[nH]c1=S`, for which the Potency result was “inactive”.

For the compound `Cc1ccc(N=C2NC(=O)/C(=C/C=C/c3ccco3)S2)cc1`, the Potency result was “inactive”.

For `CC(c1ccccc1)n1c(-c2ccc(C(C)(C)C)cc2)n[nH]c1=S` (configuration not stated), the Potency entry is “inactive”.
